Among all 5,500 compounds or so, about 2,000 (36%) were called active. Not shown: some 18% with an inconclusive outcome. Cut-off read from the data, not from the text of the source: active = normalized growth mostly below about 0.91 (no sharp cut-off); inconclusive = no clear call, values can overlap the other calls; inactive = mostly above about 0.92. Some of the results follow.
Test: chemical genetic growth profiling, strain panel (AID 1159580);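 note: tested at 20 µM; growth read once vehicle control cultures reached saturation at 30 °C; 1 = growth at the plate median or of vehicle wells; lower values mean less growth of the strain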
Conditions: growth OD

Measured: normalized growth

O=C1c2ccccc2C(=O)N1CNc1cccc(Cl)c1
inactive: S. cerevisiae deletion strains, locus YAL013W, strain DEP1, active compounds read low 0.983 | S. cerevisiae deletion strains, locus YBR229C, strain ROT2, active compounds read low 1 | S. cerevisiae deletion strains, locus YDL101C, strain DUN1, active compounds read low 0.972 | S. cerevisiae deletion strains, locus YDR150W, strain NUM1, active compounds read low 0.931 | S. cerevisiae deletion strains, locus YEL061C, strain CIN8, active compounds read low 0.986 | S. cerevisiae deletion strains, locus YGR078C, strain PAC10, active compounds read low 0.963 | S. cerevisiae deletion strains, locus YHR030C, strain SLT2, active compounds read low 0.959 | S. cerevisiae deletion strains, locus YHR087W, strain rtc3, active compounds read low 1 | S. cerevisiae deletion strains, locus YJL187C, strain SWE1, active compounds read low 1.01 | S. cerevisiae deletion strains, locus YJR043C, strain POL32, active compounds read low 0.943 | S. cerevisiae deletion strains, locus YJR075W, strain HOC1, active compounds read low 0.951 | S. cerevisiae deletion strains, locus YKL190W, strain CNB1, active compounds read low 1.02 | S. cerevisiae deletion strains, locus YLR039C, strain RIC1, active compounds read low 1.01 | S. cerevisiae deletion strains, locus YLR058C, strain SHM2 (second series), active compounds read low 1 | S. cerevisiae deletion strains, locus YLR085C, strain ARP6, active compounds read low 0.96 | S. cerevisiae deletion strains, locus YLR262C, strain YPT6, active compounds read low 0.98 | S. cerevisiae deletion strains, locus YML094W, strain GIM5, active compounds read low 0.96 | S. cerevisiae deletion strains, locus YMR219W, strain ESC1, active compounds read low 1 | S. cerevisiae deletion strains, locus YMR263W, strain SAP30, active compounds read low 0.984 | S. cerevisiae deletion strains, locus YNL128W, strain TEP1, active compounds read low 1 | S. cerevisiae deletion strains, locus YNL153C, strain GIM3, active compounds read low 0.94 | S. cerevisiae deletion strains, locus YNL298W, strain CLA4 (second series), active compounds read low 0.943 | S. cerevisiae deletion strains, locus YNL322C, strain KRE1, active compounds read low 1.01 | S. cerevisiae deletion strains, locus YNR030W, strain Alg12, active compounds read low 0.95 | S. cerevisiae deletion strains, locus YOL006C, strain TOP1, active compounds read low 0.993 | S. cerevisiae deletion strains, locus YPL055C, strain LGE1, active compounds read low 0.978 | S. cerevisiae deletion strains, locus YPL241C, strain CIN2, active compounds read low 0.971 | S. cerevisiae deletion strains, locus YPR135W, strain CTF4, active compounds read low 0.894 | S. cerevisiae strains, strain wild type, active compounds read low 1.01

— PubChem BioAssay AID1159580 (chemical genetic matrix, 2015)
